# From PubChem BioAssay (Tox21)
# Inconclusive results are not listed. A call without a number means that no potency is given here. Unmarked numbers belong to inactive results. Active and inactive are the calls of the source. Calls follow the shape of the dose curve; as a rule, active = well fitted inhibition curve with a large enough effect in the signal ratio in the repeat runs (not every such curve was filed as active); inconclusive = weak or mixed curves, or effect the other way; inactive = no such curve, though single readings can be large or run the other way; the % refers to the signal ratio.
# Biological target: Bile acid receptor (Homo sapiens) (UniProt Q96RI1)
# Sequence (Q96RI1 whole entry, looked up): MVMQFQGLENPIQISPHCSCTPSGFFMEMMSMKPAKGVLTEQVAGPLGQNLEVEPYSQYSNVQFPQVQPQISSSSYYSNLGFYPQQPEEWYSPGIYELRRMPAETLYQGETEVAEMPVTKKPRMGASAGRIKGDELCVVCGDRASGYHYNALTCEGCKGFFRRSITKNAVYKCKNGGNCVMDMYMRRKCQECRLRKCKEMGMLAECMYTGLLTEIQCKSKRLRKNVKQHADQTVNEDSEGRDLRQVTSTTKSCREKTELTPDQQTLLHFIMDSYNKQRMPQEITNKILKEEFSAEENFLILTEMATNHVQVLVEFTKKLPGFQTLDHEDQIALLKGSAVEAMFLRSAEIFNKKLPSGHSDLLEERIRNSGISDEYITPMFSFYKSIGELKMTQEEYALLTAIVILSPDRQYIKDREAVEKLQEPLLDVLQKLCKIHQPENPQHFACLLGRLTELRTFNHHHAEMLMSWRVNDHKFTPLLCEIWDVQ
# Assay: qHTS assay to identify small molecule antagonists of the farnesoid-X-receptor (FXR) signaling pathway (AID 743217)
# Details: HEK293T FXR-UAS-bla, beta-lactamase ratio, CDCA-stimulated, 16 h; series mostly up to 62.6 µM; activity change, negative = inhibition: at the top concentration
# In short: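 GeneBLAzer FXR-UAS-bla HEK 293T, CDCA-stimulated (50 uM final). Compound treatment 16 h, 37 °C. Detection: beta-lactamase cleavage of B/G FRET substrate, fluorescence.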
Compound,"activity change, negative = inhibition",Potency
Cc1cccc2ccccc12,0.574%,
O=C(O)Cc1cccc2ccccc12,,inactive
O=C(O)CN(CC(=O)O)CC(=O)O,,inactive
COc1cc(O)c(C(=O)c2ccccc2)cc1S(=O)(=O)O,-11.1% [at 81.1 µM],
CCCCCCCCCCCCCC(=O)OC(C)C,,inactive
COc1cc(C=O)ccc1O,,inactive
CC1=NN(c2ccccc2)C(=O)C1,,inactive
C[C@]12C[C@H](O)[C@H]3[C@@H](CCC4=CC(=O)CC[C@@]43C)[C@@H]1CC[C@@H]2C(=O)CO,,inactive
CCCCC/C(C=O)=C\c1ccccc1,,inactive
CC(O)COc1ccccc1 (stereo not given),,inactive
O=C1CCCCCN1,,inactive
Cc1cnc(NC(=O)C2=C(O)c3ccccc3S(=O)(=O)N2C)s1,,inactive
CC(=O)c1ccc(S(=O)(=O)NC(=O)NC2CCCCC2)cc1,,inactive
Cn1cnc2c1c(=O)[nH]c(=O)n2C,,inactive
COC(=O)C1CCC(C(=O)OC)CC1 (stereo not given),,inactive
O=C(OCc1ccccc1)c1ccccc1,,inactive
COc1ccccc1O,,inactive
CCOC(=O)C(C)(C)Oc1ccc(Cl)cc1,,inactive
c1ccc2[nH]c(-c3cscn3)nc2c1,,inactive
NC(=O)c1ccc([N+](=O)[O-])cc1Cl,,inactive
Cc1c(N(C)C)c(=O)n(-c2ccccc2)n1C,,inactive
Cc1ccc(O)c(-n2nc3ccccc3n2)c1,,inactive
COCCOCCOC,,inactive
CC(C)CC(C)CC(O)CC(C)C (stereo not given),,inactive
Oc1cccc(O)c1,,inactive
CCCCCCCCCCCCCCCCCC(=O)OCC(O)CO (stereo not given),,inactive
COCC(C)N (stereo not given),,inactive
CCn1cc(C(=O)O)c(=O)c2ccc(C)nc21,,inactive
C=CCOC(=O)CC(C)C,,inactive
COC(=O)c1ccc(C=O)cc1,,inactive
